From PubChem BioAssay (NCI)
The panel holds about 83,000 compounds, 20% with a hit somewhere; the sample as a whole holds those more often.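 Testing used 96-well plates and a 48-hour single-concentration exposure. Example: -40 means 40% of the starting cells died.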 The source made the active and inactive calls. The calls were made as follows: active = growth percent below 10; inactive = the rest.

Experiments:
Assay in all cases: NCI-60 one-dose screen, 48 h (100 = growth as untreated, 0 = no growth, -100 = all killed)
Details in all cases: 10 µM unless noted
[1] = system: SR leukemia
[2] = system: RPMI-8226 leukemia
[3] = system: OVCAR-8 ovarian
[4] = system: OVCAR-4 ovarian
[5] = system: SK-OV-3 ovarian
[6] = system: IGROV1 ovarian
[7] = system: OVCAR-3 ovarian
[8] = system: HS 578T breast
[9] = system: NCI/ADR-RES ovarian
[10] = system: T-47D breast
[11] = system: BT-549 breast
[12] = system: MDA-MB-435 melanoma
[13] = system: SW-620 colon
[14] = system: MCF7 breast
[15] = system: HCT-116 colon
[16] = system: HCC-2998 colon
[17] = system: KM12 colon
[18] = system: OVCAR-5 ovarian

Measured: growth

Nc1c(C(=O)Nc2ccncc2)sc2nc3c(cc12)CCCCCC3
inactive: [1] 20.8% | [2] 64.9% | [3] 86.7% | [4] 86.9% | [5] 79.6% | [6] 103% | [7] 104% | [8] 83.2% | [9] 89% | [10] 49.9% | [11] 69.4% | [12] 96% | [13] 103% | [14] 78.5% | [15] 65.5% | [16] 94.1%

Cc1ccc(Sc2oc(-c3ccc(C)cc3)nc2[P+](c2ccccc2)(c2ccccc2)c2ccccc2)cc1
active: [1] -18.8% | [2] -37.6% | [3] 5.45% | [4] -3.08% | [5] -3.38% | [6] -74.4% | [7] -3.45% | [8] -8.27% | [9] 1.73% | [10] 1.57% | [11] -30.9% | [12] -30.3% | [14] -23.8% | [15] 2.12% | [16] 1.79%

N#Cc1c(NC(=O)c2ccccc2)sc2c1CCC(=O)C2
active: [1] 7.72% | [2] -2.69% | [4] -64.9% | [7] -4.44% | [9] 5.57% | [10] -24.8% | [12] 2.87% | [14] 4.73% | [15] 5.81% | [17] 8.5%
inactive: [3] 14.5% | [5] 64.7% | [6] 27.4% | [8] 23.3% | [11] 16.2%

O=C(OCc1ccc2c(Cl)cc(Cl)c(O)c2n1)n1cncn1
active: [9] 5.53%
inactive: [1] 23.1% | [2] 32.9% | [3] 20.7% | [4] 25.1% | [5] 39% | [6] 32.9% | [7] 30.7% | [8] 67.4% | [10] 36.1% | [11] 50.4% | [12] 27.9% | [13] 24.7% | [14] 23.2% | [15] 30.1% | [16] 54.4% | [17] 21.8%

COc1ccc2[nH]cc(-c3nc(-c4cn(C)c5c(Cl)nccc45)cs3)c2c1
inactive: [1] 13.9% | [2] 44.7% | [3] 22.9% | [18] 97.4% | [5] 60.1% | [7] 77.6% | [9] 11.1% | [10] 11.6% | [11] 45% | [14] 43.9% | [15] 43.9% | [16] 62% | [17] 32%
active: [12] 6.78% | [13] -5.25%

CN(C)CCCC1(c2ccc(F)cc2)OCc2cc(-c3cncc4ccccc34)ccc21 (centres undefined)
active: [1] -3.26% | [12] 8.32% | [16] 7.15%
inactive: [2] 35.3% | [3] 62.7% | [4] 43.9% | [5] 59.6% | [7] 47% | [8] 27.5% | [9] 67% | [10] 55.9% | [11] 76.8% | [13] 34.2% | [14] 23.5% | [15] 22.5% | [17] 34.5%

C=CCc1c(O)c(C(=O)/C=C/c2ccc(Cl)cc2)c(OC)c2ccoc12
active: [2] 8.82%
inactive: [1] 17.7% | [3] 42.6% | [4] 57.3% | [5] 66.4% | [6] 43.3% | [7] 32.8% | [8] 81% | [9] 39.1% | [10] 39.9% | [11] 47.8% | [12] 18.2% | [13] 37.3% | [14] 21.4% | [15] 17.2% | [16] 63.3% | [17] 41.1%

CN1CCN(c2ccc(NC(=O)c3cncnc3Nc3ccc(OCc4ccccn4)c(Cl)c3)cc2)CC1
active: [1] 4.59% | [12] -60.2% | [15] -48%
inactive: [2] 23.3% | [3] 15.2% | [4] 61.8% | [5] 99.4% | [6] 79.4% | [7] 70.6% | [8] 67.4% | [9] 70.5% | [10] 53.7% | [11] 77.9% | [14] 26.5% | [16] 67.4% | [17] 49.3%

Cc1c(-n2nnc(-c3nc4ccccc4s3)c2N)c(=O)n(-c2ccccc2)n1C
inactive: [1] 103% | [2] 105% | [3] 102% | [4] 105% | [5] 97.8% | [6] 90.5% | [7] 107% | [8] 100% | [9] 92.5% | [10] 94.6% | [11] 107% | [12] 114% | [13] 106% | [14] 90.6% | [15] 103% | [16] 95.4% | [17] 106%

COc1ccc(-c2nnc(-c3ccc4c(c3)nc(-c3ccncc3)n4C3CCCCC3)o2)cc1
inactive: [1] 46.6% | [2] 34.1% | [3] 53.5% | [4] 61.1% | [5] 80.4% | [6] 73.7% | [7] 67.3% | [8] 68.6% | [9] 56.9% | [10] 30.8% | [11] 54.6% | [12] 75.9% | [13] 95.9% | [14] 65.6% | [15] 62.3% | [16] 88.8% | [17] 71.9%

O=C(O)c1[nH]c(=O)[nH]c(=O)c1[N+](=O)[O-]
inactive: [1] 70.9% | [2] 112% | [3] 101% | [4] 122% | [5] 116% | [7] 134% | [8] 106% | [9] 103% | [10] 109% | [11] 107% | [12] 106% | [13] 109% | [14] 98.8% | [15] 100% | [16] 99.2% | [17] 115%

COC(=O)c1c2c(c[n+]([O-])c1C)C(=O)C(NCc1ccccc1)=CC2=O
active: [1] 2.6% | [2] -24.5% | [3] -2.43% | [4] -97% | [5] 8.1% | [6] -54.3% | [7] -35.3% | [8] -15.3% | [9] -14.1% | [10] -31.8% | [12] -93.7% | [13] -19% | [14] -58.3% | [15] 1.8% | [17] -0.692%

COc1ccc(-c2nc(/C=C3\SC(=NCc4ccccc4)NC3=O)c3ccccn23)cc1
active: [1] 3.32% | [2] -3.83% | [3] -24.6% | [4] -71.9% | [5] -46.7% | [6] -44.7% | [7] -88.5% | [8] -35.3% | [9] -4.46% | [10] -67% | [11] -92.9% | [12] -4.34% | [13] -55.5% | [14] -62.2% | [15] -97.2% | [17] -78%

O=C(c1ccccc1)C1C(=O)N2C(=S)N(c3ccccc3)C(=O)C2C1c1ccc(Cl)cc1 (centres undefined)
inactive: [1] 101% | [2] 103% | [3] 94.8% | [4] 90.8% | [5] 88% | [6] 54.2% | [7] 95.6% | [8] 88.9% | [10] 83.1% | [11] 88.6% | [12] 105% | [13] 102% | [14] 65.2% | [15] 96.6% | [16] 94.8%

Cc1ccc(NC(=S)NNC(=S)NNc2ccccc2)cc1C
inactive: [1] 56.8% | [2] 78.9% | [3] 98.2% | [5] 104% | [6] 98.5% | [7] 73.9% | [9] 110% | [10] 98.1% | [11] 120% | [12] 110% | [13] 106% | [14] 98.9% | [15] 116% | [16] 123% | [17] 90.8%

O=C(O)CNC1=C(Cl)C(=O)c2ccccc2C1=O
inactive: [1] 107% | [2] 87.4% | [3] 87.9% | [4] 97% | [5] 114% | [6] 103% | [7] 97.5% | [8] 124% | [9] 98.3% | [10] 78.1% | [11] 87.5% | [12] 102% | [13] 102% | [14] 81.8% | [15] 100% | [16] 114% | [17] 104%

CCCCCOc1ccc(C(=O)/C(Br)=C/C(=O)O)cc1
inactive: [1] 91.9% | [2] 77.8% | [3] 114% | [4] 105% | [5] 109% | [6] 85.6% | [7] 100% | [8] 102% | [9] 95% | [10] 92.6% | [11] 110% | [12] 104% | [13] 111% | [14] 91.7% | [15] 89.2% | [17] 107%

O=C(Nn1c2c(sc1=Nc1ccccc1)C(=O)c1ccccc1C2=O)c1cc2ccc1CCc1ccc(cc1)CC2
active: [12] -72.5%
inactive: [1] 61.1% | [2] 75.2% | [3] 62.2% | [4] 69.4% | [5] 76.3% | [6] 48.8% | [7] 64.8% | [8] 78.9% | [9] 70.2% | [10] 71.1% | [11] 67.9% | [13] 75.9% | [14] 45.6% | [15] 60.9% | [16] 86.8% | [17] 78.8%

CCN(CC)CCCN1C(=O)c2c(c(C)c3c(oc4cc(O)ccc43)c2C)C1=O
inactive: [5] 105% | [7] 118% | [8] 101% | [10] 97.7% | [11] 94.8%
active: [1] 8.28% | [2] -30% | [3] -39.4% | [4] -50.2% | [6] -74.5% | [9] -40.4% | [12] -61.1% | [14] -69.2% | [15] -76.4% | [16] -88.9% | [17] -59.3%
